Measurements from PubChem BioAssay AID743262 (National Center for Advancing Translational Sciences (NCATS), 2014).
“And” between values parts separate entries of the source, which are not always exact repeats. Equal values may be shown once. Screen size: about 1,300 compounds; about 25 (2%) were called active. A call without a number means that no potency is given here. Not shown: some 9% with an inconclusive outcome. Calls come from the whole dose curve; as a rule, active = well fitted activation curve with a large enough effect; inconclusive = small, poorly fitted or top-dose-only effect; inactive = flat fitted curve, though single readings scatter. For the sample, actives were picked, then their nearest neighbours and some compounds at random.

Biological target: Glucagon-like peptide 1 receptor (Homo sapiens) (UniProt P43220)
Sequence (P43220 whole entry, looked up): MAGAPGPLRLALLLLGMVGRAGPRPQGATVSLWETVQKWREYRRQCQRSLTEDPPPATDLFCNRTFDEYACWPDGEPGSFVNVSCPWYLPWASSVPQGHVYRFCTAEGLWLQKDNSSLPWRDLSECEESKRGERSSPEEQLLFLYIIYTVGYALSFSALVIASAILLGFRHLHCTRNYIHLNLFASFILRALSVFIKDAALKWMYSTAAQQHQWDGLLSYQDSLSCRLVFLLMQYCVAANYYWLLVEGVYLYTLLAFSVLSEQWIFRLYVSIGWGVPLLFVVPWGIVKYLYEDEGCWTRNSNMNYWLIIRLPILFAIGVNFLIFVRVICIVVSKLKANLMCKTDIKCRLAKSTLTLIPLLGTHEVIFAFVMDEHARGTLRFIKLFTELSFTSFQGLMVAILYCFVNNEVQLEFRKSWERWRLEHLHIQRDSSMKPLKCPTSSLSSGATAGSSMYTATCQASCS
Test: qHTS of GLP-1 Receptor Agonists: Hit Validation
Settings: HEK293 GLP-1R, cAMP-response luciferase, 4-6 h; series mostly up to 46.1 µM
Outline: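 Luminescence from a cAMP-responsive luciferase reporter was read 12 min after detection reagent at RT. Before that, HEK293 cells stably expressing GLP-1R plus reporter, seeded 12 h earlier, were exposed to compound for 4-6 hr at 37 deg C.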
Potency is the fitted concentration of half-maximal effect.

Row | SMILES | Potency
1 | Nc1nnc(-c2cn(-c3ccccc3)nc2-c2ccccc2)o1 | 5.17 µM (active)
2 | COc1cc2c(cc1OC)/C(=C/C(=O)c1ccccc1)NCC2 | inactive
3 | O=c1[nH]nc(-c2ccc(NCCO)c([N+](=O)[O-])c2)c2ccccc12 | inactive
4 | CCOc1ccc(Br)cc1S(=O)(=O)Nc1ccc(C(=O)OCC(=O)N(C)c2ccccc2)cc1 | inactive
5 | Cc1nc(N2CCOCC2)c2c(C)c(C(=O)Nc3ccccc3C(F)(F)F)sc2n1 | inactive
6 | COc1ccccc1Nc1nc(Cl)nc(Nc2ccccc2OC)n1 | inactive
7 | COc1ccc(N(CC(=O)N/N=C/c2ccc(OC)c(OC)c2)S(=O)(=O)c2ccccc2)cc1 | inactive
8 | CN(C)c1ncnc2sc(-c3ccccc3)cc12 | inactive
9 | O=c1ccc2ccc(OCCOc3cccc(Cl)c3)cc2o1 | inactive
10 | Cc1nn(C)cc1CNC(=O)c1cnn2c(C(F)F)cc(C3CC3)nc12 | inactive
11 | Cc1cccc(C(=O)N2CCC[C@H]2C(=O)N2CCC[C@H]2C(=O)NCc2ccncc2)c1 | inactive
12 | CC(OC(=O)c1ccc2ncsc2c1)C(=O)NC1CCCCC1C (configuration not stated) | inactive
13 | Cc1ccc(CNCCCSc2ncccn2)cc1 | inactive
14 | COc1ccc(C(=O)NCC2(c3ccc(OC)c(OC)c3)CCCC2)cc1OC | inactive
15 | COC(=O)c1ccc(CSc2nnc3nc(C)cc(C)n23)cc1 | inactive
16 | CCOC(=O)c1sc(NC(=O)C2=COCCO2)c(C#N)c1C | inactive
17 | CCOC(=O)c1c(C)c(C(=O)N2CCCCCC2)c(C)n1C | inactive
18 | C=C[C@@]1(C)CC(=O)[C@]2(O)[C@@]3(C)[C@@H](O)CCC(C)(C)[C@@H]3[C@H](OC(C)=O)[C@H](O)[C@@]2(C)O1 | 9.2 µM (active)
19 | O=C(NCc1ccco1)c1cccc2c(-c3ccc(F)c(F)c3)coc12 | inactive
20 | CCOC(=O)n1c(=O)n(Cc2ccccc2Cl)c2ccccc21 | inactive
21 | CCN(CC)c1ncnc2c1cnn2Cc1ccc(C)cc1 | inactive
22 | COc1ccc(-c2csc(C(C)(NC(C)=O)c3ccccc3)n2)cc1 (configuration not stated) | inactive

Row | SMILES | Potency
23 | CCC(=O)Nc1sc2c(c1C#N)CCCCC2 | inactive
24 | COc1ccc(C)cc1N(C(=O)c1snc(C(N)=O)c1N)C(C(=O)NC1CCCCC1)c1ccc(C)o1 (configuration not stated) | inactive
25 | CCN(CC)c1nc(OC)nc(-n2nnc(C(C)=O)c2C)n1 | inactive
26 | Cc1cc(C)c2c(N)c(C(=O)NCC3CCCCC3)sc2n1 | inactive
27 | CCN1CCN(C2=C(Cl)C(=O)N(Cc3ccccc3)C2=O)CC1 | inactive
28 | COc1ccc(-c2nnc(OCc3nc4ccccc4n3C)c3ccccc23)cc1 | inactive
29 | Cc1nc(N2CCOCC2)c2cc(-c3ccccc3)sc2n1 | 8.2 µM (active)
30 | CC(=O)Nc1ccc(NC(=O)c2cc(C3CC3)nc3c2cnn3C(C)C)cc1 | inactive
31 | CC(=O)c1oc2ccccc2c1NC(=O)CN1CCCCC1 | inactive
32 | N#Cc1c(-c2ccc(F)cc2)noc1N | inactive
33 | CC1(c2ccccc2)NC(=O)N(CC(=O)NNC(=O)c2ccccc2F)C1=O (configuration not stated) | inactive
34 | Cc1cccc(-c2nc(C#N)c(N3CCCCCC3)o2)c1 | inactive
35 | COc1ccc(OC)c(-c2nnc3n2N=C(c2ccc(OC)c(OC)c2)CS3)c1 | 1.64 µM (active)
36 | Cc1cccc(OCCNc2cc(N3CCOCC3)ccc2[N+](=O)[O-])c1 | inactive
37 | CCc1cc(=O)oc2c3c(cc(OCC(=O)Nc4cccnc4)c12)OC(C)(C)CC3 | inactive
38 | COC(=O)c1sc(NC(=O)CSc2nc3cccnc3n2C2CCCCC2)nc1C | inactive
39 | COc1cccc(C2=CC(=O)C[C@H](c3ccc(OC)c(OC)c3)C2)c1 | inactive
40 | CCOC(=O)/C(C#N)=C/Nc1cc(OC)ccc1OC | inactive
41 | COc1ccc(CSc2nnnn2-c2ccccc2)cc1 | inactive
42 | COc1ccc(-c2nc(C#N)c(NC(C)c3ccccc3)o2)cc1OC (configuration not stated) | inactive
43 | CCN(CC)c1nc2ccccc2nc1C(C#N)C(=O)NCCCOC (configuration not stated) | inactive
44 | CCOC(=O)c1c(NC2OC(=O)c3c2ccc(OC)c3OC)sc(C(=O)OC(C)(C)C)c1C (configuration not stated) | inactive

Row | SMILES | Potency
45 | CC1Cc2cc(S(=O)(=O)N3CCCC(C(=O)N4CCCCC4)C3)ccc2N1C(=O)C1CC1 (configuration not stated) | inactive
46 | COc1ccc(CNC(=O)c2cccc3c(-c4cnn(C)c4)coc23)cc1OC | inactive
47 | O=C(OCc1csc(-c2ccccc2)n1)c1ccccc1O | inactive
48 | COc1ccc(-c2cc(C(=O)N3CCCC(C(F)(F)F)C3)c3ccccc3n2)cc1OC (configuration not stated) | inactive
49 | CC(=O)c1cccc(N2C(=O)C3C4CCC(C4=C(C)C)C3C2=O)c1 (configuration not stated) | inactive
50 | Cc1nc2cc(-c3cccc(F)c3)nn2c(N2CCN(C(=O)c3ccco3)CC2)c1C | inactive
51 | Oc1ccccc1/C=N/N1CCN(c2ccccn2)CC1 | inactive
52 | COc1ccc(-c2nn3c(COc4ccccc4)nnc3s2)cc1OC | inactive
53 | COc1ccc(-c2cc(NC=O)c3ncc(-c4ccc(C(C)=O)cc4)n3c2)cc1OC | inactive
54 | CSc1ncccc1C(=O)OCc1c(F)cccc1Cl | inactive
55 | O=C(NCc1cccs1)c1cccc2c(-c3cccnc3)coc12 | 9.2 µM (active)
56 | COC(=O)c1ccc(Cn2nc(-c3cc(C)ccc3C)ccc2=O)cc1 | inactive
57 | CCOC(=O)c1sc2nc(OCc3cccnc3)cc(C)c2c1N | inactive
58 | ClCCn1cnc2c(SCc3ccccc3)ncnc21 | inactive
59 | COc1ccc(-c2nc(C#N)c(NCc3ccc(C)cc3)o2)cc1OC | inactive
60 | CCc1nc(SCCO)c2oc3ccccc3c2n1 | inactive
61 | CC(=O)NC1(c2ccccc2)CCN(c2cc(C)nc(-c3ccccc3)n2)CC1 | inactive
62 | CC(=O)c1cccc(Nc2nc(=O)c3cccnc3s2)c1 | inactive
63 | COc1ccc(OC)c(/C=N/n2c(-c3n[nH]c4c3CCC4)n[nH]c2=S)c1 | inactive
64 | Cc1cc(C)nc(N2CCCC(C(=O)Nc3ccc4nc(C)c(C)nc4c3)C2)n1 (configuration not stated) | inactive
65 | COc1ccc(-c2cc(NC=O)c3ncc(-c4ccc(OC)c(OC)c4)n3c2)cc1 | 18.4 µM (active)
66 | C=CCN1N=C(c2ccc(Cl)s2)CSC1=O | inactive

Row | SMILES | Potency
67 | CCOC(=O)C1=C(COC(=O)c2cc(S(=O)(=O)N3CCOCC3)ccc2F)NC(=O)NC1C (configuration not stated) | inactive
68 | COc1cccc(Cn2c(N)c(C#N)c3nc4ccccc4nc32)c1OC | inactive
69 | CCc1ccc(C(=O)COC(=O)c2cc([N+](=O)[O-])ccc2N2CCOCC2)cc1 | inactive
70 | CCCCn1c(=NC(=O)c2cccnc2)c(C(=O)OCC)cc2c(=O)n3ccccc3nc21 | inactive
71 | CCC(C)Nc1nc(N)c([N+](=O)[O-])c(Nc2ccccc2OC)n1 (configuration not stated) | inactive
72 | CCOC(=O)C1CCCN(C2=NC(=O)/C(=C/c3ccc(O)c(OCC)c3)S2)C1 (configuration not stated) | inactive
73 | COc1cc2c(cc1OC)/C(=C/C(=O)N1CCOCC1)NC(C)(C)C2 | inactive
74 | COc1cc(SC)ccc1C(=O)Nc1ccccc1 | inactive
75 | CCn1nc(NC(=O)c2cccnc2)c2cc3ccccc3nc21 | 20.6 µM (active)
76 | COc1ccc(N/C=C/C(=O)c2ccc(OC)c(OC)c2)cc1 | inactive
77 | Cc1ccc(-c2cc(NC=O)c3ncc(-c4cnn(C)c4)n3c2)cc1 | inactive
78 | COC(=O)Cc1c(C)c2ccc(OCc3nn[nH]n3)cc2oc1=O | inactive
79 | CCOc1ccc(CCNC(=O)c2ccc3ccccc3n2)cc1OCC | inactive
80 | CC(=O)c1cc(C#N)c(SCC(=O)OC(C)(C)C)nc1C | inactive
81 | CC1CN(c2nc(N(C)c3ccccc3)nc(N)c2[N+](=O)[O-])CC(C)O1 (configuration not stated) | inactive
82 | COc1ccc(C(=O)Cc2ccccc2)cc1OC | inactive
83 | CCOC(=O)CN1C(=O)S/C(=C/c2ccc(OCc3ccc(C(=O)O)cc3)cc2)C1=O | inactive
84 | COc1cccc(C2CC(=O)Nc3cc(OC)c(OC)c(OC)c32)c1OC (configuration not stated) | inactive
85 | O=C1CN(c2nc(-c3cccnc3)nc3sc4c(c23)CCCC4)CCN1 | inactive
86 | C=C[C@@]1(C)CC(=O)[C@]2(O)[C@@]3(C)[C@@H](O)CCC(C)(C)[C@@H]3[C@H](O)[C@H](OC(C)=O)[C@@]2(C)O1 | 2 µM (active) and 1.84 µM (active)
87 | C=CCOc1ccc(CNc2nccs2)cc1OCC | inactive
88 | CCn1nc(NC(=O)c2ccco2)c2cc3cc(C)ccc3nc21 | inactive

Row | SMILES | Potency
89 | COc1cccc(-c2cnc3c(NC=O)cc(-c4ccc(N(C)C)cc4)cn23)c1 | inactive
90 | COc1cccc(Nc2nc(N)c([N+](=O)[O-])c(NCc3ccco3)n2)c1 | inactive
91 | Cc1cccc(-c2nnc3sc(-c4ccccc4C)nn23)c1 | inactive
92 | COc1ccc(NC(C)=O)cc1S(=O)(=O)Nc1ccc2c(c1)OCCO2 | inactive
93 | CCOc1ccc(Oc2c(/C=N/NC(N)=O)c(C)nn2-c2ccccc2)cc1 | inactive
94 | CCOC(=O)c1c(C)[nH]c2cc(Br)c(O)cc12 | inactive
95 | Cc1ccc(C)c(S(=O)(=O)Nc2cc3c4c(c2)CCC(=O)N4CCC3)c1 | inactive
96 | COc1ccc(-c2cc(=O)[nH]c(NCc3ccccc3)n2)cc1 | inactive
97 | CCN1CCN(c2nc3sc4c(c3c3ncnn23)CC(C)CC4)CC1 (configuration not stated) | inactive
98 | c1coc(Cn2c(-c3ccco3)nc3ccccc32)c1 | inactive
99 | N#Cc1nc(-c2cccs2)oc1NCc1ccco1 | inactive
100 | COCCN(Cc1ccccc1)C(=O)c1cc(-c2ccc(OC)c(OC)c2)nc2ccccc12 | inactive
101 | CC(C)n1nnnc1SCC(=O)N1N=C(c2cccs2)CC1c1cccs1 (configuration not stated) | inactive
102 | CCOC(=O)c1cc(NC(=O)c2cccnc2)cc(C(=O)OCC)c1 | inactive
103 | COc1ccc(NC(=O)c2cccnc2)cc1OCC(C)C | inactive
104 | CCOC(=O)c1nnn(-c2nonc2N)c1-c1cccs1 | inactive
105 | O=C(Cn1nc(-c2ccc(N3CCOCC3)c([N+](=O)[O-])c2)c2ccccc2c1=O)N1CCCCC1 | inactive
106 | C=CCOc1nc2c(c(=O)n(C)c(=O)n2C)n1Cc1ccccc1Cl | inactive
107 | Cc1ccnc(NC(=O)C23CC4CC(CC(C4)C2)C3)c1 | inactive
